Bioassay records: PubChem, The Scripps Research Institute Molecular Screening Center
This is a sample that favours compounds with a hit; in the whole collection about 4.1% have one here.
hgDAF12 agonist = H. glycines DAF-12 receptor agonists, primary screen, cell-based, luminescence, HEK293, GAL4 fusion, UAS-luciferase; Nuclear hormone receptor DAF-12 (Heterodera glycines), GAL4 fusion; HEK293 GAL4-hgDAF12 UAS-luciferase reporter, agonist luminescence; normalized to butyrate control; activation, % at 6.8 µM; actives 1.8% (n = 370,000);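 active = activation above a cutoff set at the mean of all screened compounds plus 3 SD, cut at about 10% in these data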;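 also: 0% = DMSO wells and 100% = sodium butyrate wells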
DAX1 inh-1 = DAX1 (NR0B1) inhibitors, primary screen, cell-based, HEK293, Gal4-DAX1, luciferase luminescence; actives 0.99% (n = 340,000); inhibition, % at 6.75 µM; HEK293 Gal4-DAX1 luciferase reporter; Nuclear receptor subfamily 0 group B member 1 (Homo sapiens), P51843;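 active = inhibition above the mean over all tested compounds plus 3 SD, cut at about 4.2% in these data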;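 also: 0% = DAX1-transfected cells with DMSO and 100% = empty-vector control cells with DMSO; inhibition shows as a rise in luminescence from relieved DAX1 repression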
Target sequence (P51843 207-470 limits assumed): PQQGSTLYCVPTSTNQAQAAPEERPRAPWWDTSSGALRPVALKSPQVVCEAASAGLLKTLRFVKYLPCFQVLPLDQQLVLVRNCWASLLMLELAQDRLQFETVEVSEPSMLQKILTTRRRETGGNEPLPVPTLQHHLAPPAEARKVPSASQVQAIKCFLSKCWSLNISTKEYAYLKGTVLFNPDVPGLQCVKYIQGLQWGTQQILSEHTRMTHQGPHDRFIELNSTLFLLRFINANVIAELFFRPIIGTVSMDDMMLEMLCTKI
ssDAF-12 act = S. stercoralis DAF-12 nuclear receptor activators, primary screen, cell-based, luminescence, HEK293, GRIP1 co-expression, lit1-tk-luc | HEK293 ssDAF-12/GRIP1 lit1-tk-luc reporter; % of 3 µM dafachronic acid response | Nuclear hormone receptor DAF-12 (Strongyloides stercoralis) | activation, % at 6.8 µM | actives 1% (n = 370,000);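 active = activation above the mean over all tested compounds plus 3 SD, cut at about 0.9% in these data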;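 also: 0% = DMSO-only wells and 100% = 3 µM delta7-dafachronic acid wells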
hcDAF-12 act = H. contortus DAF-12 nuclear receptor activators, primary screen, cell-based, luminescence, HEK293, lit1-tk-luc reporter. HEK293 hcDAF-12 lit1-tk-luc reporter; 0% DMSO, 100% Δ7-dafachronic acid. activation, % at 6.8 µM. actives 1.4% (n = 370,000);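 active = activation above the mean of all tested compounds plus 3 SD, cut at about 5.5% in these data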;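 also: 100% = response to 3 µM Δ7-dafachronic acid high control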
DAX1 inh-2 = DAX1 (NR0B1) inhibitors on StAR promoter, primary screen, cell-based, luminescence, SF-1 (NR5A1), full-length DAX-1 | actives 1.1% (n = 370,000) | inhibition, % at 6.8 µM | HEK293T StAR-luciferase reporter, SF-1/DAX-1 repression relief | AID 652010, 2013;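 active = inhibition above the mean over all tested compounds plus 3 SD, cut at about 3.6% in these data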;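 also: 0% = DAX-1 cells with DMSO and 100% = cells lacking DAX-1 with DMSO; higher inhibition means more luminescence from relief of DAX-1 repression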
Active calls of the source: *; · = not tested or not shown.

SMILES	hgDAF12 agonist	DAX1 inh-1	ssDAF-12 act	hcDAF-12 act	DAX1 inh-2
COc1cccc(CNc2ccccc2O)c1OCc1ccccc1F	-3	-1	0	1	-1
Cc1ccccc1NC(=O)c1ccc2c(c1)N(C)CCS2	12*	2	-1	2	3.6*
CN1CCN(C(CNC(=O)C(=O)NC2CCCCC2)c2ccc(F)cc2)CC1 (stereo unspecified)	-2	-1	0	-2	2
Cc1ccc(NC(=O)CNC(=O)Cc2cccc3ccccc23)nc1	2	0	-1	3	0
Cc1cccc(C(=O)O/N=C(\N)c2ccc(Br)cc2)c1	8	1	-1	6.1*	1
O=C(C1=NN[C@@H]2C(=O)N(c3cccc(C(F)(F)F)c3)C(=O)[C@H]12)c1cnccn1	0	7.3*	-1	0	0
Cc1ccc(C(=O)N2CCN(Cc3ccc4c(c3)OCO4)CC2)o1	0	0	-2	-1	0
CN(C)Cc1nnnn1-c1ccccc1	-2	4.9*	-1	0	0
COCCNC(=S)N(C)[C@H]1C[C@H]2c3[nH]c4c(-c5ccc6c(c5)OCO6)cccc4c3CCN2C[C@H]1[C@H](C)O	3	·	-1	-3	-1
Cc1ccc(S(=O)(=O)NC(=O)NC(C)Cc2ccccc2)cc1 (stereo unspecified)	0	-1	-1	4	0
COc1ccc(C=NNc2ccc([N+](=O)[O-])cn2)cc1	11*	2	0	2	3
CCOc1ccc(-n2c(=O)c3ccccc3c3ccccc3c2=O)cc1	0	4.9*	-1	0	0
O=C1CCC([N+](=O)[O-])C(C2CC=CCC2)N1 (stereo unspecified)	-1	1	-1	2	0
COc1ccc(CCNS(=O)(=O)c2c(C)n[nH]c2C)cc1	-1	·	-1	3	0
O=C(CNC(=O)c1ccco1)Nc1ccc(N2CCCCCC2)cc1	10	4.7*	-1	0	1
Cc1cc(-c2nnc(SCC(=O)Nc3ccc(F)c(F)c3)n2N)n[nH]1	4	0	-1	-1	0
CCOC(=O)c1c(/N=C/c2ccc(OC)cc2O)sc2c1CCN(C)C2	-2	0	-2	-2	-1
O=[N+]([O-])c1ccc(NN=Cc2ccc(O)cc2)nc1	13*	6.0*	-1	4	2
Brc1ccc(-c2csc(-c3c[nH]c4ccccc34)n2)cc1	7	2	0	4	1
CSc1nc(N)n2nccc2n1	0	·	-1	6.2*	0
Cc1csc(NC(=O)c2ccco2)n1	5	1	1.0*	1	1
CCc1nc2oc3ccccc3c(=O)c2c(=O)n1CCOC	0	1	0	3	1
COCCn1c(SCC(=O)N2CC(C)OC(C)C2)nc2c([nH]c3ccccc32)c1=O (stereo unspecified)	4	0	0	5.9*	1
COc1cccc(NC(=O)c2ccccc2F)c1	11*	2	-1	3	2
c1ccc2c(c1)Cc1cc(CN3CCOCC3)ccc1-2	13*	2	0	3	3
CC(C)NC(=O)CN1C(=O)C(C)(C)Oc2ccc(C(=O)NC3CCCCC3)cc21	3	-1	-2	0	0
CCCNC(=O)Cn1c2ccccc2c2nc(=O)cc(C)n21	0	0	1	5	1
COc1ccc(Cc2nc(=S)[nH][nH]2)cc1Br	-2	4.5*	-2	-2	-1
